Test results reported in the supplement of paper PMC11732987, “Enantioselective OTUD7B fragment discovery through chemoproteomics screening and high-throughput optimisation” (Communications Chemistry, 2025).

Legend:
Assay in all cases: log2 ratio of Biotin-Ahx-Ub-VS probe labelling (fragment/DMSO); higher = less target engagement (more negative = stronger competition), active = hit call of the paper (q ≤ 0.05, log2 ratio ≤ -1)
Settings in all cases: compound concentration: 200 uM; treatment time: 3 h
USP19 = molecular target: T1, USP19 (UniProt O94966)
T1 sequence (whole entry): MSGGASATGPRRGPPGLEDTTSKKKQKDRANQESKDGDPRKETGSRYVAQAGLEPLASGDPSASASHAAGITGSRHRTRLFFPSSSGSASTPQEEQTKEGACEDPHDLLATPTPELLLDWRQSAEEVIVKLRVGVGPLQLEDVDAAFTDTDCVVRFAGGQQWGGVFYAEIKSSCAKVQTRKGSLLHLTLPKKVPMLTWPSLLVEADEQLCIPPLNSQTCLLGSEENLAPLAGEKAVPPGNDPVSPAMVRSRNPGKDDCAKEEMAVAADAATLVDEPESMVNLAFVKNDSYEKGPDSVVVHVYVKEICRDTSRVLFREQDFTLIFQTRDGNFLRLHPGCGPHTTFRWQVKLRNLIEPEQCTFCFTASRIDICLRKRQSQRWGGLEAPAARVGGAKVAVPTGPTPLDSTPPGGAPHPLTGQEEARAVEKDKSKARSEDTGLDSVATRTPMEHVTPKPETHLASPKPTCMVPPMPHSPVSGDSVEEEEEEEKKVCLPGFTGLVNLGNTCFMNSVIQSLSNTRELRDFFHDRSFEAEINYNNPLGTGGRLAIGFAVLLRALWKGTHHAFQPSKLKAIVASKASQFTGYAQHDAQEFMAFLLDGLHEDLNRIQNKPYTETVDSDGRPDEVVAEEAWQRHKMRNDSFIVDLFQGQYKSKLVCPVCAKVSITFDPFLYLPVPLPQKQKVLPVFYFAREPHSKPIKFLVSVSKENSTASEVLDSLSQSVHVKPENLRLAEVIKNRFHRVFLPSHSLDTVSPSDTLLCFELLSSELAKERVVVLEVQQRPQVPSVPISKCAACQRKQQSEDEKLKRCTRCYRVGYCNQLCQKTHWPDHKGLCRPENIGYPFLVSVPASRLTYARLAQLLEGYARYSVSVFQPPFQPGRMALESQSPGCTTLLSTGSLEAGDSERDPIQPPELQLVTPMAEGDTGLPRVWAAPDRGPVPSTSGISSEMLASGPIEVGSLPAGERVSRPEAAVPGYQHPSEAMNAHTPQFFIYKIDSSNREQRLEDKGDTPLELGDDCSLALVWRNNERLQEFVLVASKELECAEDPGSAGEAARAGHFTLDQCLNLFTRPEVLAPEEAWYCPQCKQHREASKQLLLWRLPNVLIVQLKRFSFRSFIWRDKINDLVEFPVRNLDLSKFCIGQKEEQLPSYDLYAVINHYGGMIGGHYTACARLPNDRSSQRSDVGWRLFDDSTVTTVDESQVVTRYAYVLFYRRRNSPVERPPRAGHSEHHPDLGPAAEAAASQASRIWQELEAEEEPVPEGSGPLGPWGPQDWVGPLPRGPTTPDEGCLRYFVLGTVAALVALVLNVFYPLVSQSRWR
In short: (§1)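 Labelled DUBs from HEK293T lysate were NeutrAvidin-enriched, digested with LysC and trypsin, and run by diaPASEF LC-MS/MS. Before that, each 495 µg sample in Tris/CHAPS/IGEPAL buffer with protease inhibitors was treated in triplicate with fragment at 200 µM or vehicle for 3 h, then with Biotin-Ahx-Ub-VS at 0.5 µM final for 1 h. Values are average log2 ratios of fragment over vehicle by unpaired t-test, based on global-median-normalised Spectronaut label-free quantities from proteins with ≥2 unique peptides.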

USP24 = USP24 (UniProt Q9UPU5)
In short: as §1

USP25 = molecular target: T2, USP25 (UniProt Q9UHP3)
T2 sequence (whole entry): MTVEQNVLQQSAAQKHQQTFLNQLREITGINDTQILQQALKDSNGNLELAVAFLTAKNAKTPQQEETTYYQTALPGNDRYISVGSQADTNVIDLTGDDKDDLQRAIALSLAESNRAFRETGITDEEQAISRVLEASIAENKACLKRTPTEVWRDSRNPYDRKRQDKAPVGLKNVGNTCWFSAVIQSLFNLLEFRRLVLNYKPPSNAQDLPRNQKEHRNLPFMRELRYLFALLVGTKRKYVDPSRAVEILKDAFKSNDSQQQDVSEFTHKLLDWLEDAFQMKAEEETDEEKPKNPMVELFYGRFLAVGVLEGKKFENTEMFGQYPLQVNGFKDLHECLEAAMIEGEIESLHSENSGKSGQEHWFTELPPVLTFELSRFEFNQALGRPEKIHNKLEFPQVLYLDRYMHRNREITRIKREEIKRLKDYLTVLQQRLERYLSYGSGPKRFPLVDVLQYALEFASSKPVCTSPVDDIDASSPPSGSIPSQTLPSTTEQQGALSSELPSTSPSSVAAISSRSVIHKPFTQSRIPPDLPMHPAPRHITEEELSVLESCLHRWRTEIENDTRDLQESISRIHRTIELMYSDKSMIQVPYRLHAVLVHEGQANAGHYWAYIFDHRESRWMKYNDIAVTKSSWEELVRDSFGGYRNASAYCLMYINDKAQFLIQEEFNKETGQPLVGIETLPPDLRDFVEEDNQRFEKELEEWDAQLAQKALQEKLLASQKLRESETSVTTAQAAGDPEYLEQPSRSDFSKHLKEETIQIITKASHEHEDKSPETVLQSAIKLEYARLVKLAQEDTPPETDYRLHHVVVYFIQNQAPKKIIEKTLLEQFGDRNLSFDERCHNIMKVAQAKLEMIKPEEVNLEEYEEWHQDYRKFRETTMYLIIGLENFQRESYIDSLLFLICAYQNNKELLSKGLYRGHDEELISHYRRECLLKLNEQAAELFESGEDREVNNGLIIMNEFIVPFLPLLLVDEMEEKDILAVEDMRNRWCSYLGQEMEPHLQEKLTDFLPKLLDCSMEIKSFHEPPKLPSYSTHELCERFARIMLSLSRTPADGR
In short: as §1

USP28 = molecular target: T3, USP28 (UniProt Q96RU2)
T3 sequence (whole entry): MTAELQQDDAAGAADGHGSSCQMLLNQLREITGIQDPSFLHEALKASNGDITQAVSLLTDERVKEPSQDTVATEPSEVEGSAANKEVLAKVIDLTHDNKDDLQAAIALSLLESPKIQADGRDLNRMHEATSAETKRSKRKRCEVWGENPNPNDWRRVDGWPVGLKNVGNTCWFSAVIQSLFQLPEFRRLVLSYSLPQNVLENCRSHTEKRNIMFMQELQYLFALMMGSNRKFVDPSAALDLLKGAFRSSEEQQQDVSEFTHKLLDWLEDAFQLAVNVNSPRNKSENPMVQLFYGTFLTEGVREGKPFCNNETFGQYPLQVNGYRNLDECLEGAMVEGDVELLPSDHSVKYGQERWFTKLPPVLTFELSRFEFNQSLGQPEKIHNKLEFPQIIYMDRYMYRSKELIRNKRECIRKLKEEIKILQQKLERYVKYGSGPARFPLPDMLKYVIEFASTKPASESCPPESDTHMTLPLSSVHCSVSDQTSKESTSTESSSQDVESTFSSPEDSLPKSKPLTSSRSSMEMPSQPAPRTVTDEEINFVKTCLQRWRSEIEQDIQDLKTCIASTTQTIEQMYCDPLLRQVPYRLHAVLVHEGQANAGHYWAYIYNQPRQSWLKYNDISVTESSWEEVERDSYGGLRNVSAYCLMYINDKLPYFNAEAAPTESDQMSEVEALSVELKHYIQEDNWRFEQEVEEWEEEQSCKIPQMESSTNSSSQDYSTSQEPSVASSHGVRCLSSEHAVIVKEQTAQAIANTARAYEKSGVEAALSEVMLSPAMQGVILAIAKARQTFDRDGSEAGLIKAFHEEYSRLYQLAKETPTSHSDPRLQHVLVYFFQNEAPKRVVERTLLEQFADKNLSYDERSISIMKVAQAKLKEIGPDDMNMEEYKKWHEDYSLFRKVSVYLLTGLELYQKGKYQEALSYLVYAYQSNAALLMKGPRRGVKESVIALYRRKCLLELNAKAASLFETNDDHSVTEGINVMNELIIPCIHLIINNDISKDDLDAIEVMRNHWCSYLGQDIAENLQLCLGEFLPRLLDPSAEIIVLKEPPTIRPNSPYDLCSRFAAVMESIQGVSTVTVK
In short: as §1

Measured: log2 ratio of Biotin-Ahx-Ub-VS probe labelling

USP24, sequence (Q9UPU5 whole entry): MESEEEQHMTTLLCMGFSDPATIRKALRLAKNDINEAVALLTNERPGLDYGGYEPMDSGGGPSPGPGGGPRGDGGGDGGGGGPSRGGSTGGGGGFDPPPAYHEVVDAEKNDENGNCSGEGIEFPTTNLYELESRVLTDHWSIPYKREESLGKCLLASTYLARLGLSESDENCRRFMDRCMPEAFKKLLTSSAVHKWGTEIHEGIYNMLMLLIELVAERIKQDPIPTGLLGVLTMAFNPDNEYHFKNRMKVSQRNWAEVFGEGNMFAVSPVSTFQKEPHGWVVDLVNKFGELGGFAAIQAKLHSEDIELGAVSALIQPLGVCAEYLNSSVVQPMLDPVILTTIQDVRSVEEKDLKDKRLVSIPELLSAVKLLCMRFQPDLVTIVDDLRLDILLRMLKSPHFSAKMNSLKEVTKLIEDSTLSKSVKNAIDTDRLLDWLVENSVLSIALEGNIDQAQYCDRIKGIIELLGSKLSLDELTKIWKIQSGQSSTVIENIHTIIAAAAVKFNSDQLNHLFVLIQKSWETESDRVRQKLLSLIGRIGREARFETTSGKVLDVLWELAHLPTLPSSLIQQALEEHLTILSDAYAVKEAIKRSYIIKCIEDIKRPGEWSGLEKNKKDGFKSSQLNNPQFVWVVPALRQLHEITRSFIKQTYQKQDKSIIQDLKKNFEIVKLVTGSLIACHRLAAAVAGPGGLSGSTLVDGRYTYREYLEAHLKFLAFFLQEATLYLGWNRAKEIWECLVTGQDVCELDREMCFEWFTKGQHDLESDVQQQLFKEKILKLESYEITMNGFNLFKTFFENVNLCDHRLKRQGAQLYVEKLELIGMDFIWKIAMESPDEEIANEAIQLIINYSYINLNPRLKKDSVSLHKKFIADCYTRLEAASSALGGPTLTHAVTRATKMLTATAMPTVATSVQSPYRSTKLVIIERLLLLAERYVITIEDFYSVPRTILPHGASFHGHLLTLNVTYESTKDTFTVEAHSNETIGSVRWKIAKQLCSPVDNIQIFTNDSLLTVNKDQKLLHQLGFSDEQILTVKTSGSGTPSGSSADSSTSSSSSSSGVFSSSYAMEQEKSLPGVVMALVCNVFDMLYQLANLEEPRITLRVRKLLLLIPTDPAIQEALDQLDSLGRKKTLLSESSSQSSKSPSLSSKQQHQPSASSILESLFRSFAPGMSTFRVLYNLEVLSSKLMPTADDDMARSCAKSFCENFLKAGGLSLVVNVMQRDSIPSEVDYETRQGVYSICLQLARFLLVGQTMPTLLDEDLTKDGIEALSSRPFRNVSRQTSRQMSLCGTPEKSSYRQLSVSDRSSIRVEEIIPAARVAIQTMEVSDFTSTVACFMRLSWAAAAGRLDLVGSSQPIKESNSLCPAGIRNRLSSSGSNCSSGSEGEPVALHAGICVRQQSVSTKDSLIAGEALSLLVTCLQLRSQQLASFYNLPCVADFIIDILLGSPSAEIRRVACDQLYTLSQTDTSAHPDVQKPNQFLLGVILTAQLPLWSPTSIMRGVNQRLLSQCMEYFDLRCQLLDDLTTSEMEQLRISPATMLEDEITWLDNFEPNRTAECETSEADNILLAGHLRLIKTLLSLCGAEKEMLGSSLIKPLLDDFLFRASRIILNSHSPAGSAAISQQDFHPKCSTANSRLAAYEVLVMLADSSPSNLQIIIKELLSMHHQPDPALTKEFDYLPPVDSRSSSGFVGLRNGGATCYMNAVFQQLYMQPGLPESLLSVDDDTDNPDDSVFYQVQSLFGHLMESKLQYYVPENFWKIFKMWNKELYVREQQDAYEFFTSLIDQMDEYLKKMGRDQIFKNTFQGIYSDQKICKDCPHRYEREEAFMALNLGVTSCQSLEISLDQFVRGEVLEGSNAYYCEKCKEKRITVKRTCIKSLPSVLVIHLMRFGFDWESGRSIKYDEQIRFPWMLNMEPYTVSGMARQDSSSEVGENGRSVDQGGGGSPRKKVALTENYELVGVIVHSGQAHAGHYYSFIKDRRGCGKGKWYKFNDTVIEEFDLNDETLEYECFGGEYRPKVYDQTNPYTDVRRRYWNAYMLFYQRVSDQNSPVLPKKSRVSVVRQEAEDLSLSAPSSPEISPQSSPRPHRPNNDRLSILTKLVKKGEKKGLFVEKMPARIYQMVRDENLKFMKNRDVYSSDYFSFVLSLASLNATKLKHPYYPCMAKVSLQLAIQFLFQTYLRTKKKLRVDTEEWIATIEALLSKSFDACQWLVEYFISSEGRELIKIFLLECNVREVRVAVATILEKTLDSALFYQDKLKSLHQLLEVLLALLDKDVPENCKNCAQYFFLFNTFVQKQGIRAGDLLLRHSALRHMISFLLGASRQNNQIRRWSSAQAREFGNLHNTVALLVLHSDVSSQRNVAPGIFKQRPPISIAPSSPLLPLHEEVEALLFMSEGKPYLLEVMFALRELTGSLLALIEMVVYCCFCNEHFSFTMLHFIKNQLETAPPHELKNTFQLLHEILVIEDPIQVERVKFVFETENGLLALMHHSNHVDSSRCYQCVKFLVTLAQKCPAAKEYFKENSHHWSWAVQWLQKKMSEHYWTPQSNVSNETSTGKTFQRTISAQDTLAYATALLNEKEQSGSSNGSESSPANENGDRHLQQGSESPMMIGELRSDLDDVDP

O=C(CCl)N(Cc1ccsc1)C1CC1
inactive: USP19 -0.0676 | USP24 -0.704 | USP25 -0.45 | USP28 -0.283
